Test results as given in PubChem BioAssay (NCATS).
Records with an inconclusive call do not appear. A number with no mark means an inactive call. The source made the active and inactive calls. The call rests on the fitted dose curve; in most records, active means well fitted cell-killing curve with a large enough effect; inconclusive means small, poorly fitted or top-dose-only effect, or effect the other way; inactive means no such curve, though single readings can be large or run the other way.

Test: Quantitative High-Throughput drug screen in 47 multiple myeloma cell lines against the NCATS MIPE library collection: ARP1_JJKsccF8 cell viability assay (AID 1918928; further: nearly all actives have a fitted effect of over 40% in size)
Settings: ARP1 myeloma cells viability, CellTiter-Glo ATP, 48 h; series mostly up to 45.8 µM; viability: at the top concentration
Excerpt: PI: Beverly A. Mock Ph.D.
Laboratory of Cancer Biology and Genetics,
Center for Cancer Research, National Cancer Institute,
National Institute of Health, Bethesda, Maryland
Drug resistance and disease progression are common in multiple myeloma (MM) patients, underscoring the need for new therapeutic combinations. […] We hypothesized that effective combinations would reduce MYC expression and enhance p16 activity. […] These preclinical data identify potentially useful drug combinations for evaluation in drug-resistant MM and reveal potential mechanisms of combined drug sensitivity.
Described herein is the primary MIPE qHTS used to cherrypick compounds. Validated compounds were then further tested for potential synergistic activiy.
[1] Peat TJ, Gaikwad SM, Dubois W, Gyabaah-Kessie N, Zhang S, Gorjifard S, Phyo Z, Andres M, Hughitt VK, Simpson RM, Miller MA, Girvin AT, Taylor A, Williams D, D'Antonio N, Zhang Y, Rajagopalan A, Flietner E, Wilson K, Zhang X, Shinn P, Klumpp-Thomas C, McKnight C, Itkin Z, Chen L, Kazandijian D, Zhang J, Michalowski AM, Simmons JK, Keats J, Thomas CJ, Mock BA. Drug combinations identified by high-throughput screening promote cell cycle transition and upregulate Smad pathways in myeloma. Cancer Lett. 2023 Aug 1;568:216284. doi: 10.1016/j.canlet.2023.216284. Epub 2023 Jun 24. PMID: 37356470; PMCID: PMC10408729.
SEQUENCE No. (e.g., 1, 2, 3, etc.); […] (e.g., Cells, Incubation, Reagent, etc.); VALUE and DESCRIPTION.
1; Cells; 5 uL; white, solid bottom 1536-well Greiner assay plate.
2; Compounds; 23 nL; Kalypsis pin tool (Wako USA) equipped with a 1536-well pin head to transfer to the assay plates.
3; Incubation; 48 hours; 37C incubation.
4; Reagent;5uL; CellTiter Glo (Promega).
5; Detector; 425V; Luminescence; Viewlux PerkinElmer.
NOTES (numbers refer to Sequence numbers above)
1. The cell-based screening methods employed in this study were like those previously published. Briefly, the corresponding myeloma cell lines were screened in 1,536-well plates with 500 cells, 5-uL per well for inhibition of cell viability (assessed by measuring ATP levels with CellTiterGlo).
2. NCATS MIPE 4.0 library of approved and investigational drugs were added using the Kalypsis pin tool. Wells treated with DMSO only for 100% viability and media only cells for 0% viability were used as controls.
3. The assay plates were covered and incubated for 48 hours in a 37C, 5% CO2 incubator with controlled humidity.
4. After 48 hours, CellTilter-GloTM luminescent substrate mix (Promega) reagent was added to the assay plate and plates we incubated for 5 min at room temperature.
5. Signal was measured as median relative luminescence units on a ViewLux (PerkinElmer) multiplate reader.
[1] Heske CM, Davis MI, Baumgart JT, Wilson K, Gormally MV, Chen L, Zhang X, Ceribelli M, Duveau DY, Guha R, Ferrer M, Arnaldez FI, Ji J, Tran HL, Zhang Y, Mendoza A, Helman LJ, Thomas CJ. Matrix Screen Identifies Synergistic Combination of PARP Inhibitors and Nicotinamide Phosphoribosyltransferase (NAMPT) Inhibitors in Ewing Sarcoma. Clin Cancer Res. 2017 Dec 1;23(23):7301-7311. doi: 10.1158/1078-0432.CCR-17-1121. Epub 2017 Sep 12. PMID: 28899971; PMCID: PMC6636827.
Potency means the concentration at half of the fitted maximal effect.

Row | SMILES | Potency | viability
1 | C[C@@H]1C[C@H]2[C@@H]3CCC4=CC(=O)C=C[C@]4(C)[C@@]3(F)[C@@H](O)C[C@]2(C)[C@@]1(O)C(=O)CO | 0.0235 µM (active) | –
2 | C[C@@H]1[C@H](C)CC[C@]2(C(=O)O)CC[C@]3(C)C(=CC[C@@H]4[C@@]5(C)CC[C@H](O)C(C)(C)[C@H]5CC[C@]43C)[C@@H]12 | 42.9 µM (active) | –
3 | CCCCC[C@H](O)C=C[C@H]1[C@H](O)CC(=O)[C@H]1CC=CCCCC(=O)O | – | 70.7%
4 | COc1ccc(-c2cc(=O)c3c(O)cc(O[C@@H]4O[C@H](CO[C@@H]5O[C@@H](C)[C@H](O)[C@@H](O)[C@@H]5O)[C@@H](O)[C@H](O)[C@@H]4O)cc3o2)cc1O | – | 89.9%
5 | CN1C(=O)C(Cc2c[nH]c3ccccc23)NC1=S (stereo not given) | – | 98.6%
6 | COc1cc2nc(-c3cc(F)ccc3O)nc(N[C@@H]3CNC[C@@H]3C(C)(C)O)c2cc1OC | 10.5 µM (active) | –
7 | CNC(=O)c1ccc2c(C(=Nc3cccc(CN(C)C)c3)c3ccccc3)c(O)[nH]c2c1 | – | 71.2%
8 | CC[C@H](C)C(=O)O[C@H]1C[C@H](O)C=C2C=C[C@H](C)[C@H](CC[C@@H](O)C[C@@H](O)CC(=O)O)[C@H]21 | – | 112%
9 | CC1(C)[C@H]2CC[C@]3(C)[C@@H](C(=O)C=C4[C@@H]5C[C@@](C)(C(=O)O)CC[C@]5(C)CC[C@]43C)[C@@]2(C)CC[C@@H]1O | – | 85.3%
10 | CCOC(=O)[C@@H](N)CCC(=O)N[C@@H](CSCc1ccccc1)C(=O)N[C@@H](C(=O)OCC)c1ccccc1 | – | 48.9%
11 | O=C(CO)N1CCC(c2[nH]nc(-c3ccc(Cl)cc3)c2-c2ccncn2)CC1 | – | 99.8%
12 | CCC[C@H](N[C@@H](C)C(=O)N1[C@@H]2CCCC[C@H]2C[C@H]1C(=O)O)C(=O)OCC | – | 103%
13 | O=C(NCCCCN1CCOCC1)c1cc2ccccc2o1 | – | 100%
14 | COc1cc2c(cc1Cc1cccc(Cl)c1F)c(=O)c(C(=O)O)cn2[C@H](CO)C(C)C | 16.6 µM (active) | –
15 | CCC(=C(CC)c1ccc(O)cc1)c1ccc(O)cc1 | 18.7 µM (active) | –
16 | CC(C)N(CCCNC(=O)Nc1ccc(C(C)(C)C)cc1)C[C@H]1O[C@@H](n2cc(Br)c3c(N)ncnc32)[C@H](O)[C@H]1O | 20.9 µM (active) | –
17 | CC1(C)CC(=O)c2c(C(F)(F)F)nn(-c3ccc(C(N)=O)c(NC4CCC(O)CC4)c3)c2C1 (stereo not given) | 0.132 µM (active) | –
18 | CO[C@H]1O[C@@H]2O[C@@]3(C)CC[C@@H]4[C@@H](C)CC[C@@H]([C@H]1C)[C@@]24OO3 | 16.6 µM (active) | –
19 | CCN(CC)CCCCNc1nc2cc(Cl)c(Cl)cc2nc1-c1ccc(-c2cccs2)s1 | 7.43 µM (active) | –
20 | Fc1ccc(CNc2ncnc3ccc(F)cc23)cc1 | 6.62 µM (active) | –

Row | SMILES | Potency | viability
21 | CC(=O)OCC(=O)[C@@]12OC(C)(C)O[C@H]1C[C@H]1[C@@H]3C[C@H](F)C4=CC(=O)C=C[C@]4(C)[C@@]3(F)[C@@H](O)C[C@@]12C | 0.0264 µM (active) | –
22 | CN1CCN(c2ncc(-c3cc(Cl)cc(Cl)c3Cl)c(N)n2)CC1 | – | 105%
23 | COc1cc2c(cc1OC)CC(=O)N(CCCN(C)C[C@H]1Cc3cc(OC)c(OC)cc31)CC2 | – | 93.7%
24 | N#CC(=C1Nc2ccccc2S1)c1ccnc(OCc2ccc(CN3CCOCC3)cc2)n1 | 23.5 µM (active) | –
25 | Cc1cccc(-c2[nH]c(C(C)(C)C)nc2-c2ccc3c(c2)OCO3)n1 | 16.6 µM (active) | –
26 | CC(C)C[C@@H](C(=O)N[C@H](C(=O)OC1CCCC1)c1ccccc1)[C@H](O)C(=O)NO | 14.8 µM (active) | –
27 | COc1cc([C@H]2Oc3cc([C@H]4Oc5cc(O)cc(O)c5C(=O)[C@H]4O)ccc3O[C@H]2CO)ccc1O | 16.6 µM (active) | –
28 | CN1CC(=O)N2C(Cc3c([nH]c4ccccc34)[C@H]2c2ccc3c(c2)OCO3)C1=O (stereo not given in full) | – | 104%
29 | CCCCC(C)(C)[C@H](O)C=C[C@H]1[C@H](O)CC(=O)[C@H]1CC=CCCCC(=O)O | 23.5 µM (active) | –
30 | C[C@H]1COC2=C1C(=O)C(=O)c1c2ccc2c1CCCC2(C)C | 16.6 µM (active) | –
31 | O=C1NC(=O)C(c2cnc3ccccn23)=C1c1cn2c3c(cccc13)CN(C(=O)N1CCOCC1)CC2 | 0.0066 µM (active) | –
32 | N#CC(c1ccnc(NCCc2cccnc2)n1)c1nc2ccccc2s1 (stereo not given) | 18.7 µM (active) | –
33 | CC1=C(C(=O)Nc2cc3cn[nH]c3cc2F)C(c2ccc(C(F)(F)F)cc2)CC(=O)N1 (stereo not given) | – | 110%
34 | CN[C@H]1[C@@H](O[C@@H]2[C@H](O[C@@H]3[C@@H](O)[C@@H](O)[C@@H](N=C(N)N)[C@@H](O)[C@@H]3N=C(N)N)O[C@H](C)[C@@]2(O)C=O)O[C@@H](CO)[C@@H](O)[C@H]1O | – | 119% [at 15.3 µM]
35 | CN(C)CCN(C)C(=O)c1ccc(NC(=O)Nc2ccc(-c3nc(N4CCOCC4)c4ccn(CC(F)(F)F)c4n3)cc2)cc1 | 0.0264 µM (active) | –
36 | Cc1cn([C@@H]2C[C@@H](O)[C@H](CO)O2)c(=O)[nH]c1=O | – | 86.3%
37 | COc1ccc2c(c1)CC[C@H]1[C@@H]2CC[C@]2(C)[C@@H](NCCCCCCN3C(=O)C=CC3=O)CC[C@H]12 | – | 81.1%
38 | CC(=O)NCCC(=O)N[C@@H](CCC(N)=O)C(=O)N[C@@H](CO)C(=O)N[C@@H](CCC(N)=O)C(=O)N[C@@H](CCC(N)=O)C(=O)N[C@H](C(=O)N[C@@H](Cc1ccccc1)C(=O)N[C@]1(C)CCCCCCC=CCCC[C@@](C)(C(=O)N[C@@H](CCC(N)=O)C(=O)N[C@@H](CC(N)=O)C(N)=O)NC(=O)[C@H](CC(C)C)NC(=O)[C@H](CC(C)C)NC(=O)[C@@H](CCCNC(=N)N)NC(=O)[C@H](Cc2c[nH]c3ccccc23)NC(=O)[C@H](CC(C)C)NC(=O)[C@H](CC(N)=O)NC1=O)[C@H](C)O | 20.9 µM (active) | –
39 | CC(NCCc1ccc(O)cc1)C(O)c1ccc(O)cc1 (stereo not given) | – | 112%
40 | CCCCc1ccc(NS(=O)(=O)c2ccc(C)c(C(=O)N3CCN(c4cccc(C)c4C)CC3)c2)cc1 | 20.9 µM (active) | –
